Read-out in assay [1]: Interleukin-6 (IL6), IL6 (gene 3569)
In words: BSK_CASM3C_IL6: BioMAP Diversity Plus: CASM3C Assay for Interleukin-6 (IL6) Biomarker Activity for (AID 2283040). Conditions: primary human coronary artery smooth muscle cells; actives raise or lower the signal.

Read-out in assay [2]: Tissue plasminogen activator (tPA), PLAT (gene 5327)
In words: BSK_BE3C_tPA: BioMAP Diversity Plus: BE3C Assay for Tissue plasminogen activator (tPA) Biomarker Activity (AID 2283041).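 On outcome: tPA level quantified by ELISA one day after compound addition.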 To be noted: primary human bronchial epithelial cells; actives raise or lower the signal. The method, boiled down:
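Human primary bronchial epithelial cells were dosed with chemical and tPA biomarker levels measured by ELISA 24 hours later. Activity was fitted bidirectionally against DMSO as negative control and baseline.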

Read-out in assay [3]: Interleukin-8 (IL8), CXCL8 (gene 3576)
In words: BSK_CASM3C_IL8: BioMAP Diversity Plus: CASM3C Assay for Interleukin-8 (IL8) Biomarker Activity (AID 2283042).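 Further: IL-8 protein level quantified by ELISA.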 Conditions: primary human coronary artery smooth muscle cells; actives raise or lower the signal.

Read-out in assay [4]: Human Leukocyte Antigen - DR isotype (HLADR), HLA-DRA (gene 3122)
In words: BSK_CASM3C_HLADR: BioMAP Diversity Plus: CASM3C Assay for Human Leukocyte Antigen - DR isotype (HLADR) Biomarker Activity (AID 2283043).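 Further: cell-surface HLA-DR protein level quantified by ELISA.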 Conditions: primary human coronary artery smooth muscle cells; actives raise or lower the signal.

Read-out in assay [5]: Macrophage colony-stimulating factor (MCSF), CSF1 (gene 1435)
The assay can be described thus: BSK_CASM3C_MCSF: BioMAP Diversity Plus: CASM3C Assay for Macrophage colony-stimulating factor (MCSF) Biomarker Activity (AID 2283044).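 Further: M-CSF protein amount quantified by ELISA after 24 h exposure.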 To be noted: primary human coronary artery smooth muscle cells; actives raise or lower the signal.

Read-out in assay [6]: Low-density lipoprotein receptor (LDLR), LDLR (gene 3949)
In words: BSK_CASM3C_LDLR: BioMAP Diversity Plus: CASM3C Assay for Low-density lipoprotein receptor (LDLR) Biomarker Activity (AID 2283045).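 Further: LDLR protein level on the cell surface quantified by ELISA.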 Conditions: primary human coronary artery smooth muscle cells; actives raise or lower the signal.

Read-out in assay [7]: Monocyte Chemoattractant Protein-1 (MCP1), CCL2 (gene 6347)
In words: BSK_CASM3C_MCP1: BioMAP Diversity Plus: CASM3C Assay for Monocyte Chemoattractant Protein-1 (MCP1) Biomarker Activity (AID 2283046).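 Further: MCP-1 level quantified by ELISA 24 h after dosing.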 Conditions: primary human coronary artery smooth muscle cells; actives raise or lower the signal.

A short description of assay [8]: BSK_CASM3C_Proliferation: Cell Proliferation Assessment in the BioMAP Diversity Plus: CASM3C Assay (AID 2283047).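 Further: sulforhodamine B total protein stain as relative cell number at 560 nm; sub-confluent cells exposed 48 h before staining; fitted both ways against DMSO so gain or loss of cell number.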 Conditions: primary human coronary artery smooth muscle cells.
Read-out in assay [9]: Monokine induced gamma interferon (MIG), CXCL9 (gene 4283)
In words: BSK_CASM3C_MIG: BioMAP Diversity Plus: CASM3C Assay for Monokine induced gamma interferon (MIG) Biomarker Activity (AID 2283048).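 Further: MIG protein level measured by ELISA.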 Conditions: primary human coronary artery smooth muscle cells; actives raise or lower the signal.

Read-out in assay [10]: serum amyloid A (SAA), SAA1 (gene 6288)
In words: BSK_CASM3C_SAA: BioMAP Diversity Plus: CASM3C Assay for serum amyloid A (SAA) Biomarker Activity (AID 2283049).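 Further: SAA protein level quantified by ELISA.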 To be noted: primary human coronary artery smooth muscle cells; actives raise or lower the signal.

Assay [11] is described as follows: BSK_CASM3C_SRB: Viability Assessment in the BioMAP Diversity Plus: CASM3C Assay (AID 2283050).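 Further: total protein by SRB staining as cytotoxicity measure in parallel cultures.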 To be noted: primary human coronary artery smooth muscle cells.
Read-out in assay [12]: Thrombomodulin, THBD (gene 7056)
In words: BSK_CASM3C_Thrombomodulin: BioMAP Diversity Plus: CASM3C Assay for Thrombomodulin Biomarker Activity (AID 2283051).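 Further: thrombomodulin protein level measured by ELISA 24 h after dosing.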 To be noted: primary human coronary artery smooth muscle cells; actives raise or lower the signal.

Read-out in assay [13]: Tissue Factor, F3 (gene 2152)
In words: BSK_CASM3C_TissueFactor: BioMAP Diversity Plus: CASM3C Assay for Tissue Factor Biomarker Activity (AID 2283052).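 Further: cell surface tissue factor protein level read by ELISA.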 To be noted: primary human coronary artery smooth muscle cells; actives raise or lower the signal.

Read-out in assay [14]: Urokinase-type plasminogen activator receptor (uPAR), PLAUR (gene 5329)
The assay can be described thus: BSK_CASM3C_uPAR: BioMAP Diversity Plus: CASM3C Assay for Urokinase-type plasminogen activator receptor (uPAR) Biomarker Activity (AID 2283054).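 Further: cell-surface uPAR protein level quantified by ELISA.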 Conditions: primary human coronary artery smooth muscle cells; actives raise or lower the signal.

Read-out in assay [15]: Vascular cell adhesion molecule 1 (VCAM1), VCAM1 (gene 7412)
In words: BSK_CASM3C_VCAM1: BioMAP Diversity Plus: CASM3C Assay for Vascular cell adhesion molecule 1 (VCAM1) Biomarker Activity (AID 2283055).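 Further: VCAM-1 protein level quantified by ELISA on the cells.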 To be noted: primary human coronary artery smooth muscle cells; actives raise or lower the signal.

Read-out in assay [16]: Collagen III, COL3A1 (gene 1281)
In words: BSK_hDFCGF_CollagenIII: BioMAP Diversity Plus: hDFCGF Assay for Collagen III Biomarker Activity (AID 2283056). Conditions: primary human foreskin fibroblasts; actives raise or lower the signal. The method, boiled down:
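ELISA readout of Collagen III in human dermal (foreskin) fibroblasts, taken 24 h post-treatment. Gain or loss relative to DMSO vehicle fitted in both directions.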

Read-out in assay [17]: Epidermal growth factor receptor (EGFR), EGFR (gene 1956)
In words: BSK_hDFCGF_EGFR: BioMAP Diversity Plus: hDFCGF Assay for Epidermal growth factor receptor (EGFR) Biomarker Activity (AID 2283057). Conditions: primary human foreskin fibroblasts; actives raise or lower the signal. The essentials: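 Primary human foreskin fibroblasts were exposed to compound for 24 h, after which cell-surface EGFR was quantified by ELISA. Activity was fitted bidirectionally against the DMSO negative control as baseline.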

Read-out in assay [18]: Interleukin-8 (IL8), CXCL8 (gene 3576)
The assay can be described thus: BSK_hDFCGF_IL8: BioMAP Diversity Plus: hDFCGF Assay for Interleukin-8 (IL8) Biomarker Activity (AID 2283058). Conditions: primary human foreskin fibroblasts; actives raise or lower the signal. The essentials:
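IL-8 levels read by ELISA at 24 hours after dosing human skin fibroblast cultures. Parallel SRB staining assessed overt cytotoxicity, and gain or loss of signal was fitted against DMSO control.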

Assay [19] in a line: BSK_hDFCGF_Proliferation: Cell Proliferation Assessment in the BioMAP Diversity Plus: hDFCGF Assay (AID 2283059).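 Further: curves fitted for both rise and fall of signal versus DMSO baseline.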 To be noted: primary human foreskin fibroblasts. The method, boiled down: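 Total protein read at 560 nm after 0.1% SRB staining of TCA-fixed human skin fibroblasts, […]. Activity is fitted in both directions relative to DMSO as baseline.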

Read-out in assay [20]: Interferon-gamma inducible Protein 10 (IP10), CXCL10 (gene 3627)
In words: BSK_hDFCGF_IP10: BioMAP Diversity Plus: hDFCGF Assay for Interferon-gamma inducible Protein 10 (IP10) Biomarker Activity (AID 2283053). To be noted: primary human foreskin fibroblasts; actives raise or lower the signal. The method, boiled down:
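Human foreskin fibroblast primary cells (hDFCGF system) were dosed with chemical and assayed at 24 h; IP-10 measured by ELISA. Activity fitted bidirectionally relative to DMSO negative control as baseline.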

Several values for one entry are separate records, joined by “and”; a condition that tells them apart may be missing. Equal entries are not always repeated. A structure can be active in one record and inactive in another. Activity calls are given as the source filed them. How the source made its calls: active means hit-call score of the fitted dose curve at least 0.9, where 1 is the maximum; inactive means score below 0.9.

Take `O=[N+]([O-])c1ccc(Cl)c(Cl)c1`: the outcome in assay [1], in assay [2], in [3], in assay [4], in assay [5] and in [6] was inactive. The result in assay [7], in assay [8], in assay [9], in assay [10], in assay [11] and in assay [12] was inactive. Also, the result in assay [13], in assay [14], in assay [15], in assay [16], in [17] and in assay [18] was inactive. In assay [19], the result was inactive.

Take `COC(=O)C(F)(F)C(F)(F)OC(F)(C(F)(F)F)C(F)(F)OC(F)=C(F)F` (centres undefined): the result in assay [1], in [2], in assay [3], in assay [4], in [5] and in [6] was inactive. Also, the result in assay [7], in assay [8], in assay [9], in assay [10], in [11] and in assay [12] was inactive. The result in assay [13], in assay [14], in assay [15], in assay [17], in assay [18] and in [19] was inactive. The AC50 in assay [20] is 5.35 µM (active) and 2.92 µM (active); in [19] it was 5.81 µM (active).

With `O=c1ssc(Cl)c1Cl`, the AC50 in assay [1] was 4.33 µM (active); in [2] it was 7.68 µM (active); in assay [4] it was 3.54 µM (active); in assay [5], 5.46 µM (active); in [7], 5.7 µM (active); in assay [8], 1.69 µM (active). For the same compound, the AC50 was 24.4 µM (active) in assay [9]; 1.4 µM (active) in assay [10]; 3.99 µM (active) in [11]; 6.61 µM (active) in [13]; 6.83 µM (active) in assay [14]; 4.48 µM (active) in assay [15]. Further, the AC50 in assay [16] is 8.15 µM (active); in assay [17] it was 3.16 µM (active); in assay [18], 13.1 µM (active); in assay [19], 0.577 µM (active). The result in [3], in assay [6] and in [12] was inactive.

With `c1ccc2c(c1)Nc1ccccc1S2`, the result in assay [1], in assay [2], in [3], in assay [4], in [5] and in assay [6] was inactive. For the same compound, the result in [7], in assay [8], in assay [9], in [10], in assay [11] and in [13] was inactive. Besides, the outcome in assay [14], in assay [15], in assay [16], in [17] and in [18] was inactive. In addition, the results for the AC50 in assay [12] and in assay [19] were 0.542 µM (active) and 30.4 µM (active), respectively.

`O=S1(=O)OCC2C(CO1)C1(Cl)C(Cl)=C(Cl)C2(Cl)C1(Cl)Cl` (centres undefined): the outcome in [1], in [2], in assay [3], in [6], in assay [7] and in assay [9] was inactive. Moreover, the outcome in assay [11], in assay [20], in [15], in assay [17], in [18] and in assay [19] was inactive. Further, the AC50 is 32.7 µM (active) in [4]; 7.85 µM (active) in [5]; 20 µM (active) in assay [8]; 23.2 µM (active) in [10]; 20 µM (active) in assay [12]; 20.9 µM (active) in assay [13]. The AC50 in assay [14] is 30.1 µM (active).

With `O=C(O)C(Cl)Cl`, the result in [1], in assay [2], in [3], in assay [4], in assay [5] and in assay [6] was inactive. In addition, the outcome in assay [7], in [8], in assay [9], in assay [10], in assay [11] and in assay [12] was inactive. The result in [13], in assay [20], in assay [14], in assay [15], in assay [17] and in assay [18] was inactive. The result in assay [19] was inactive.

Turning to `CCNc1nc(Cl)nc(NC(C)(C)C)n1`, the result in assay [1], in assay [2], in [3], in [4], in assay [5] and in assay [6] was inactive. Moreover, the result in assay [7], in [9], in assay [10], in assay [11], in [12] and in assay [13] was inactive. For the same compound, the outcome in assay [20], in [14], in assay [15], in [17], in assay [18] and in assay [19] was inactive. In addition, the AC50 in assay [8] is 4.52 µM (active).

The record behind these values is PubChem BioAssay (EPA / NIEHS).
